Laboratory results taken from PubChem BioAssay (EPA / NIEHS).
Results filed as inconclusive are left out. The source made the active and inactive calls. How the source made its calls: active means hit-call score of the fitted dose curve at least 0.9, where 1 is the maximum; inconclusive means response in the unintended direction; inactive means score below 0.9.

Experiments:
[1] = TOX21_p53_BLA_p4_viability: Viability Assessment in the Tox21 HCT-116 p53 Agonism Beta-lactamase Assay, Phase 4 (AID 2283597);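 further: hits lower the luminescence signal meaning cytotoxicity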
Method in brief: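 Cells plated, 5 h pre-incubation; DMSO compounds pinned (217-fold dilution); 16 h, 37C/5% CO2; CCF4-AM 2 h RT; CellTiter-Glo 30 min RT; luminescence read.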

[2] = TOX21_p53_BLA_p5_viability: Viability Assessment in the Tox21 HCT-116 p53 Agonism Beta-lactamase Assay, Phase 5 (AID 2283600)
Method in brief: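 4000 cells/well; 5 h pre-incubation; DMSO compounds pin-transferred, 217-fold dilution; 16 h, 37C/5% CO2; CCF4-AM 2 h RT; CellTiter-Glo 30 min RT; luminescence.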

[3] = Tanguay_ZF_120hpf_MORT_legacy: (Legacy) Oregon State University Tanguay Lab 120 Hour Post-fertilization zebrafish Assay for Mortality (AID 2283633)
Method in brief: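 5D WT zebrafish, chorion removed 4 hpf; 1 embryo/well from 6 hpf; static exposure to 120 hpf, 28C, dark, sealed. Final DMSO 0.64%. Readout: binary mortality, brightfield, 24 + 120 hpf; DMSO as negative control.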

[4] = Tanguay_ZF_120hpf_YSE_legacy: (Legacy) Oregon State University Tanguay Lab 120 Hour Post-fertilization zebrafish Assay for Yolk Sac Edema (AID 2283634)
Method in brief: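 Dechorionate (pronase, 4 hpf) → place one 6 hpf embryo per well → static compound exposure, sealed and foil-covered, 28C, to 120 hpf → record yolk sac edema as present or absent. Final DMSO 0.64%.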

[5] = Tanguay_ZF_120hpf_AXIS_legacy: (Legacy) Oregon State University Tanguay Lab 120 Hour Post-fertilization zebrafish Assay for Body Axis Malformation (AID 2283635)
Method in brief: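 Chorion is removed with pronase at 4 hpf, then single 6 hpf embryos are dosed (final DMSO 0.64%) and held statically at 28C in sealed, foil-covered plates. At 120 hpf body axis malformation is recorded as present or absent.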

[6] = Tanguay_ZF_120hpf_EYE_legacy: (Legacy) Oregon State University Tanguay Lab 120 Hour Post-fertilization zebrafish Assay for Eye Malformation (AID 2283636)
Method in brief: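 Read-out is binary presence or absence of eye malformation, scored by brightfield microscopy at 120 hpf. Single larvae were exposed from 6 hpf in embryo medium containing 0.64% DMSO, with DMSO as baseline.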

[7] = Tanguay_ZF_120hpf_SNOU_legacy: (Legacy) Oregon State University Tanguay Lab 120 Hour Post-fertilization zebrafish Assay for Snout Malformation (AID 2283637)
Method in brief: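 Snout malformation read as a yes/no call on brightfield images of 120 hpf larvae (Tropical 5D strain). Static exposure began at 6 hpf on dechorionated embryos in 0.64% DMSO, with gain of signal analysed versus DMSO controls.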

[8] = Tanguay_ZF_120hpf_JAW_legacy: (Legacy) Oregon State University Tanguay Lab 120 Hour Post-fertilization zebrafish Assay for Jaw Malformation (AID 2283638)
Method in brief: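 Steps: dechorionate 4 hpf embryos (pronase); plate 1/well at 6 hpf; add test chemical, 0.64% DMSO final; seal, cover, hold at 28C statically to 120 hpf; score jaw defect presence/absence microscopically. Dead embryos not scored.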

[9] = Tanguay_ZF_120hpf_OTIC_legacy: (Legacy) Oregon State University Tanguay Lab 120 Hour Post-fertilization zebrafish Assay for Otic Vesicle Malformation (AID 2283639)
Method in brief: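 Tropical 5D wild-type zebrafish embryos statically exposed in 0.64% DMSO at 28C until 120 hpf; 5uM trimethyltin chloride as positive control. Otic vesicle malformation scored present/absent by brightfield; dead embryos not scored; gain fitted versus DMSO.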

[10] = Tanguay_ZF_120hpf_PE_legacy: (Legacy) Oregon State University Tanguay Lab 120 Hour Post-fertilization zebrafish Assay for Pericardial Edema (AID 2283640)
Method in brief: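 Embryos from wild-type 5D adults were staged, then dosed in 0.64% DMSO. They were kept sealed in the dark at 28C until 120 hpf. Pericardial edema was then recorded as present or absent.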

[11] = Tanguay_ZF_120hpf_SOMI_legacy: (Legacy) Oregon State University Tanguay Lab 120 Hour Post-fertilization zebrafish Assay for Somite Malformation (AID 2283647)
Method in brief: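 Read-out: presence or absence of somite malformation in 120 hpf larvae, gain-of-signal relative to DMSO baseline. Embryos lacked chorion (pronase, 4 hpf) and were exposed statically from 6 hpf at 28C; dead larvae not scored.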

[12] = Tanguay_ZF_120hpf_PFIN_legacy: (Legacy) Oregon State University Tanguay Lab 120 Hour Post-fertilization zebrafish Assay for Pectoral Fin Malformation (AID 2283648);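 further: each larva judged yes or no for fin defect by brightfield with dead larvae skipped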
Method in brief: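 5D WT zebrafish; pronase dechorionation 4 hpf; 1 embryo/well at 6 hpf; static exposure to 120 hpf, 28C, sealed, foil-covered; final DMSO 0.64% v/v; 5 uM trimethyltin chloride positive control; fin defect scored yes/no.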

[13] = Tanguay_ZF_120hpf_CFIN_legacy: (Legacy) Oregon State University Tanguay Lab 120 Hour Post-fertilization zebrafish Assay for Caudal Fin Malformation (AID 2283649)
Method in brief: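 Binary presence or absence of caudal fin malformation at 120 hpf, read by brightfield microscopy, with DMSO as baseline. Larvae came from 5D wild-type embryos exposed statically from 6 hpf at 28C after pronase dechorionation.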

[14] = Tanguay_ZF_120hpf_PIG_legacy: (Legacy) Oregon State University Tanguay Lab 120 Hour Post-fertilization zebrafish Assay for Pigmentation Malformation (AID 2283650)
Method in brief: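 Pronase dechorionation at 4 hpf; embryos plated at 6 hpf, one per well; static exposure, sealed and foil-covered, 28C, to 120 hpf; pigmentation read by brightfield, binary; DMSO 0.64% baseline, 5uM trimethyltin chloride positive control.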

[15] = Tanguay_ZF_120hpf_CIRC_legacy: (Legacy) Oregon State University Tanguay Lab 120 Hour Post-fertilization zebrafish Assay for Circulatory Malformation (AID 2283651)
Method in brief: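 Dechorionated wild-type 5D zebrafish embryos, one per well, statically exposed from 6 to 120 hpf at 28C with 0.64% DMSO; circulatory malformation scored present/absent by brightfield microscopy at 120 hpf, dead embryos excluded.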

[16] = molecular target: Cellular tumor antigen p53 (Homo sapiens) (UniProt P04637); test: TOX21_p53_BLA_p5_ratio: Tox21 HCT-116 p53 Agonism Beta-lactamase Assay, Ratio, Phase 5 (AID 2283599)
Method in brief: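 Beta-lactamase reporter ratio (blue 460 nm over green 530 nm, 405 nm excitation) after 2 h CCF4-AM loading, in HCT-116 cells exposed 16 h at 37 C to compounds pinned at 217-fold dilution. Increases relative to DMSO baseline scored.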

[17] = molecular target: Cellular tumor antigen p53 (Homo sapiens) (UniProt P04637); test: TOX21_p53_BLA_p4_ratio: Tox21 HCT-116 p53 Agonism Beta-lactamase Assay, Ratio, Phase 4 (AID 2283601)
Method in brief: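 Signal is the blue/green (460nm/530nm) ratio of cleaved versus uncleaved CCF4-AM substrate, read after 2 h substrate loading. Cells were HCT116 carrying the p53-responsive beta-lactamase reporter, dosed 16 h at 37C, 5% CO2; CellTiter-Glo measured in parallel.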

[18] = Tanguay_ZF_120hpf_BRAI_legacy: (Legacy) Oregon State University Tanguay Lab 120 Hour Post-fertilization zebrafish Assay for Brain Malformation (AID 2283641)
Method in brief: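 Wild-type 5D larvae, static waterborne exposure to 120 hpf, 28C, 0.64% v/v DMSO. Brightfield scoring of brain defects, binary; dead embryos excluded. Positive ctrl 5uM trimethyltin chloride.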

Measured: outcome

Chain of Cellular tumor antigen p53 (Homo sapiens) (P04637 whole entry, looked up): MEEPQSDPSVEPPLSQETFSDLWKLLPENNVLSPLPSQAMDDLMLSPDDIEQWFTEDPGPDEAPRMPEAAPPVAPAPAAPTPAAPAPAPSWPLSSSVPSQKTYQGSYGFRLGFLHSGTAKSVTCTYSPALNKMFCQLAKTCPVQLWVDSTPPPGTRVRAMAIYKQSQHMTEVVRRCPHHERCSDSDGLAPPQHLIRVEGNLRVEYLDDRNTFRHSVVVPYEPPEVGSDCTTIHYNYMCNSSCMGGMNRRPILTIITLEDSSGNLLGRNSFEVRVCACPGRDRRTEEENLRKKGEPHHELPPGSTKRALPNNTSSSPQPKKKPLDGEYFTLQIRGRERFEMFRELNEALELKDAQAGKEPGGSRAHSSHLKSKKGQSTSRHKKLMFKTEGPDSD

CC(C)(O)c1ccc(CNC(=O)c2cccnc2Oc2ccc(F)cc2)cc1
not listed: [15] | [16] | [17] | [18]
inactive: all other assays above

CO[C@@H]1COCC[C@@H]1N[C@@H]1CC[C@@](C(=O)N2CCc3ncc(C(F)(F)F)cc3C2)(C(C)C)C1
not listed: [1] | [16] | [17] | [18]
inactive: all other assays above

O=C1O[C@H]([C@H](O)CO)C(O)=C1O
not listed: [2] | [7] | [9] | [10]
inactive: all other assays above

O=[Si]=O
not listed: [2] | [16] | [18]
inactive: all other assays above

NC1CCCCC1
not listed: [1] | [2] | [11] | [12] | [16] | [17] | [18]
inactive: all other assays above

O=C(O)c1cccnc1
not listed: [1] | [2] | [13] | [14] | [16] | [17]
inactive: all other assays above

CSc1ccc(Oc2ccc(S(N)(=O)=O)cc2CN(C)C)cc1C
not listed: [1] | [2] | [14] | [16] | [17] | [18]
inactive: all other assays above

CCCCCCC(C=O)=Cc1ccccc1
not listed: [1] | [2] | [13] | [16] | [17]
inactive: all other assays above

CC(COCC(C)OC(=O)c1ccccc1)OC(=O)c1ccccc1 (stereo not given)
not listed: [1] | [2] | [10] | [12] | [16] | [17]
inactive: all other assays above

CC1=C(C)S(=O)(=O)CCS1(=O)=O
not listed: [2] | [7] | [13]
inactive: all other assays above

CC(=O)[C@@]1(O)CC[C@H]2[C@@H]3CCC4=CC(=O)CC[C@]4(C)[C@H]3CC[C@@]21C
not listed: [1] | [2] | [14] | [16] | [17]
inactive: all other assays above

CC(C)c1cccc(C(C)C)c1NC(=O)NS(=O)(=O)c1cc(C(C)(C)O)co1
not listed: [1] | [2] | [5] | [11] | [16]
inactive: all other assays above

CCCCc1nc2cccnc2n1Cc1ccc(-c2ccccc2-c2nnn[nH]2)cc1
not listed: [1] | [2] | [8] | [18]
inactive: all other assays above

CC(=O)S[C@H](C(=O)N[C@H]1Cc2ccccc2[C@H]2CCC[C@@H](C(=O)O)N2C1=O)C(C)C
not listed: [1] | [2] | [13] | [14] | [15] | [18]
inactive: all other assays above

CCCCCCCCCCCCCCCCO
not listed: [1] | [2] | [16] | [17] | [18]
inactive: all other assays above

CN(C)C(=O)NC1(c2ccccc2)CCN(CCC[C@]2(c3ccc(Cl)c(Cl)c3)CCCN(C(=O)c3ccccc3)C2)CC1
not listed: [8] | [16]
inactive: all other assays above

CS(=O)(=O)c1ccc([C@@H](C[C@H]2CCC(=O)C2)C(=O)Nc2cnccn2)cc1Cl
not listed: [1] | [8] | [16] | [18]
inactive: all other assays above

OCC(O)CO
not listed: [1] | [2] | [16] | [17] | [18]
inactive: all other assays above
